Assay results as given in PubChem BioAssay (EPA / NIEHS).
The source made the active and inactive calls. How the source made its calls: active means hit-call score of the fitted dose curve at least 0.9, where 1 is the maximum; inactive means score below 0.9.

Key:
Settings in all cases: mRNA level, 48 h; actives raise or lower the signal
[1] = read-out: ABC Transporter (ABCC2), ABCC2 (gene 1244); assay: LTEA_HepaRG_ABCC2: Life Technologies and Expression Analysis (LTEA) Assay for ABC Transporter (ABCC2) using HepaRG (AID 2283464)
Summary of the method: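 HepaRG cells were plated 48 h, switched to serum-free induction medium, then exposed in duplicate for 48 h to 8 concentrations (top 100 uM, half-log steps, 0.5% DMSO). ABCC2 mRNA was measured by qRT-PCR normalized to ACTB/GAPDH/POLR2A; bidirectional fitting versus DMSO.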

[2] = read-out: Broad substrate specificity ATP-binding cassette transporter ABCG2 (Homo sapiens) (UniProt Q9UNQ0); assay: LTEA_HepaRG_ABCG2: Life Technologies and Expression Analysis (LTEA) Assay for ABC Transporter (ABCG2) using HepaRG (AID 2283465)
Summary of the method: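 Differentiated HepaRG cells were exposed for 48 h in serum-free induction medium to 8 half-log concentrations, top 100 uM, in 0.5% DMSO. ABCG2 mRNA was measured by qRT-PCR, normalized to ACTB, GAPDH and POLR2A, with bidirectional fitting versus DMSO.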

[3] = read-out: ATP-citrate lyase (ACLY), ACLY (gene 47); assay: LTEA_HepaRG_ACLY: Life Technologies and Expression Analysis (LTEA) Assay for ATP-citrate lyase (ACLY) using HepaRG (AID 2283466)
Summary of the method: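 Differentiated HepaRG cells exposed 48 h in serum-free induction medium to eight half-log concentrations up to 100 uM in 0.5% DMSO, duplicates. Transcript measured by Fluidigm TaqMan qRT-PCR, normalized to ACTB, GAPDH, POLR2A; bidirectional fit versus DMSO.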

[4] = read-out: Peroxisomal acyl-coenzyme A oxidase 1 (ACOX1) gene, ACOX1 (gene 51); assay: LTEA_HepaRG_ACOX1: Life Technologies and Expression Analysis (LTEA) Assay for Peroxisomal acyl-coenzyme A oxidase 1 (ACOX1) gene using HepaRG (AID 2283467)
Summary of the method: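 HepaRG cells, plated 48 h then switched to serum-free induction medium, were exposed in duplicate for 48 h to 8-point half-log concentrations up to 100 uM in 0.5% DMSO. ACOX1 mRNA was measured by qRT-PCR, normalized to ACTB/GAPDH/POLR2A, and fitted bidirectionally versus DMSO.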

[5] = read-out: Alkaline Phosphatase, Placental (ALPP) gene, ALPP (gene 250); assay: LTEA_HepaRG_ALPP: Life Technologies and Expression Analysis (LTEA) Assay for Alkaline Phosphatase, Placental (ALPP) gene using HepaRG (AID 2283468)
Summary of the method: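 Differentiated human HepaRG cells were plated and cultured 48 h, then exposed in duplicate for 48 h in serum-free induction medium to eight half-log concentrations from 100 uM in 0.5% DMSO. ALPP mRNA was measured by TaqMan qRT-PCR, normalized to ACTB, GAPDH, POLR2A.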

[6] = read-out: Bcl-2 (BAD) gene, BAD (gene 572); assay: LTEA_HepaRG_BAD: Life Technologies and Expression Analysis (LTEA) Assay for Bcl-2 (BAD) gene using HepaRG (AID 2283469)
Summary of the method: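 Differentiated HepaRG cells were exposed in duplicate in 0.5% DMSO for 48 h to eight-point half-log concentrations up to 100 uM. BAD mRNA was measured by Fluidigm TaqMan qRT-PCR, normalized to ACTB, GAPDH and POLR2A, and fitted bidirectionally against DMSO.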

[7] = read-out: adenosine kinase (ADK) gene, ADK (gene 132); assay: LTEA_HepaRG_ADK: Life Technologies and Expression Analysis (LTEA) Assay for adenosine kinase (ADK) gene using HepaRG (AID 2283471)
Summary of the method: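 Read-out is ADK transcript level measured by qRT-PCR and normalised to three housekeeping genes. Cells are human HepaRG, dosed for 48 h at up to 100 uM in 0.5% DMSO. Gain or loss of signal is fitted against DMSO controls.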

[8] = read-out: Alpha-fetoprotein (AFP) gene, AFP (gene 174); assay: LTEA_HepaRG_AFP: Life Technologies and Expression Analysis (LTEA) Assay for Alpha-fetoprotein (AFP) gene using HepaRG (AID 2283472)
Summary of the method: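 After a 48 h plating period, cells are moved to serum-free induction medium and dosed in duplicate (100 uM maximum, half-log dilutions, 0.5% DMSO) for another 48 h. Total RNA goes to TaqMan qRT-PCR; AFP signal is housekeeping-normalized.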

BCL2L11 (gene 10018) = assay: LTEA_HepaRG_BCL2L11: Life Technologies and Expression Analysis (LTEA) Assay for Bcl-2 (BCL2L11) gene using HepaRG (AID 2283473)
Summary of the method: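 Differentiated human HepaRG cells in serum-free induction medium were exposed in duplicate for 48 h to eight concentrations (top 100 uM, half-log steps, 0.5% DMSO). BCL2L11 mRNA was quantified by TaqMan qRT-PCR, normalized to ACTB/GAPDH/POLR2A, bidirectional fit versus DMSO.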

[9] = read-out: Bcl-2 (BAX) gene, BAX (gene 581); assay: LTEA_HepaRG_BAX: Life Technologies and Expression Analysis (LTEA) Assay for Bcl-2 (BAX) gene using HepaRG (AID 2283470)
Summary of the method: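 Concentration-response endpoint fitted in both directions relative to 0.5% DMSO vehicle. Human HepaRG cultures receive test chemicals for 48 h at up to 100 uM; BAX mRNA is quantified by qRT-PCR against housekeeping genes.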

Measured: AC50

Sequence of Broad substrate specificity ATP-binding cassette transporter ABCG2 (Homo sapiens) (Q9UNQ0 whole entry, looked up): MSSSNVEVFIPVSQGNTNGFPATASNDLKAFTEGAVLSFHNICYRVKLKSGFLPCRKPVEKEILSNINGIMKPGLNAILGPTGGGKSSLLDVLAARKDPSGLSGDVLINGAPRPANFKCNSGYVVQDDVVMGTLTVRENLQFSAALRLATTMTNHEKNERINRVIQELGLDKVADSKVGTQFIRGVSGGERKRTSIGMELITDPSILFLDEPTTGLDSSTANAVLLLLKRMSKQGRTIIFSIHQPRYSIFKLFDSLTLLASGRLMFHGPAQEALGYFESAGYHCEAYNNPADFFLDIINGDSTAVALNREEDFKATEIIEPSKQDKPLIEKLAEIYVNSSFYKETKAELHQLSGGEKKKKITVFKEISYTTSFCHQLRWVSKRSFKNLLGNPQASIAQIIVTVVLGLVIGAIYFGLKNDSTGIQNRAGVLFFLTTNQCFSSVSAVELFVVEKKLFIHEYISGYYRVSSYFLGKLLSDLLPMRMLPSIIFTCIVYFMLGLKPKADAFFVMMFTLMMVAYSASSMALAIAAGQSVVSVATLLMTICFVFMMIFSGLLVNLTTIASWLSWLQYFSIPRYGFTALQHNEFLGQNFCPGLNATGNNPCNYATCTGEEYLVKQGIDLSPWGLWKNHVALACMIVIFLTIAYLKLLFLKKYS

CC(Cc1ccc(OCC(=O)O)cc1)NCC(O)c1csc(C(F)(F)F)n1 (configuration not stated)
active: [5] 55.2 nM
not listed: [9]
inactive: all other assays above

c1nc[nH]n1
active: [5] 109 nM | [6] 105 nM
inactive: all other assays above

CCCN(CCC)c1c([N+](=O)[O-])cc(C(C)C)cc1[N+](=O)[O-]
active: [1] 18300 nM | [2] 18100 nM | [3] 129 nM | [8] 50000 nM | BCL2L11 (gene 10018) 106 nM
inactive: [4] | [5] | [6] | [7]

Cc1ccc(O)cc1C
not listed: [9]
inactive: all other assays above

CCC1(c2ccccc2)C(=O)N=C(O)NC1=O (configuration not stated)
not listed: [9]
inactive: all other assays above

CCCCN(CCCC)SN(C)C(=O)Oc1cccc2c1OC(C)(C)C2
not listed: [9]
inactive: all other assays above

CN(C)C(=O)Cl
not listed: [9]
inactive: all other assays above

CCOc1ccc(C(C)(C)COCc2cccc(Oc3ccccc3)c2)cc1
active: [1] 24600 nM | [2] 2640 nM
not listed: [9]
inactive: all other assays above

CCCCCCCc1ccc(O)cc1
inactive: all assays above

O=C(O)C1C(C(=O)O)C2(Cl)C(Cl)=C(Cl)C1(Cl)C2(Cl)Cl (configuration not stated)
not listed: [9]
inactive: all other assays above

ClC(Cl)c1ccccc1
not listed: [9]
inactive: all other assays above

ClC(Cl)(Cl)c1ccccc1
not listed: [9]
inactive: all other assays above

OCC1CO1 (configuration not stated)
not listed: [9]
inactive: all other assays above

COCCOCCO
not listed: [9]
inactive: all other assays above

c1cc2c3c(cccc3c1)CC2
not listed: [9]
inactive: all other assays above

CCN(CC)c1ccccc1
not listed: [9]
inactive: all other assays above

Nc1ccc(Cl)cc1
not listed: [9]
inactive: all other assays above

CCOC(=O)c1ccccc1C(=O)OCC
not listed: [9]
inactive: all other assays above

O=[N+]([O-])c1ccccc1
not listed: [9]
inactive: all other assays above

CCC(C)(C)c1ccc(O)cc1
not listed: [9]
inactive: all other assays above

CCCCN(CCCC)N=O
inactive: all assays above
